Screening data deposited in PubChem by several laboratories.
In the library only some 2.5% were active in any assay of this set; here they are far more common.
PHOSPHO1 inh – blocks human PHOSPHO1 phosphatase activity. Q8TCT1. recombinant PHOSPHO1, absorbance phosphatase assay. inhibition, % at 13.3 µM. 1.1% of 290,000 active; in the data active = inhibition above about 60%
G6PDH counter – inhibits Leuconostoc G6PDH, flagging false hits in G6PDH-based assays. inhibition, % at 5 µM. 0.12% of 200,000 active. Purified L. mesenteroides G6PDH, diaphorase/resazurin coupled fluorescence, 45 min. AID 1020; in the data active = inhibition above about 50%
p97 ATPase inh – blocks human p97 ATPase activity; P55072; recombinant p97 ATPase, Kinase-Glo ATP luminescence, 3 h; inhibition, % at 8 µM; 0.42% of 220,000 active; AID 1481; in the data active = inhibition above about 15%;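 note: 0% = DMSO vehicle and 100% = wells lacking enzyme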
PfM18AAP inh – PfM18AAP enzyme inhibition; 1.2% of 290,000 active; inhibition, % at 7.35 µM; recombinant PfM18AAP, H-Glu-NHMec fluorogenic cleavage;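 active = inhibition above the campaign mean inhibition over all tested compounds plus 3 SD, cut at about 28% in these data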;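 note: 0% = plate median of test compound wells and 100% = 2 mM ZnCl2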
SUMO HTRF inh – inhibitors of human SUMOylation (UBC9); inhibition, % at 35 µM; 0.36% of 290,000 active; HTRF SUMOylation assay, SAE1/SAE2 + UBC9, in vitro; AID 2006; P63279; in the data active = inhibition above about 50%, passing the limit was not always enough
Target sequence (P63279 whole entry, looked up): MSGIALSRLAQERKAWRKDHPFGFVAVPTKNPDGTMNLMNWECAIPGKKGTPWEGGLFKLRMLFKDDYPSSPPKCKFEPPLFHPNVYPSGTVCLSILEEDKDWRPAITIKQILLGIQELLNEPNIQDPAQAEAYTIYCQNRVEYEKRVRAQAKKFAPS
HDAC3 inh – inhibitors of human histone deacetylase 3 | AID 2718 | recombinant HDAC3, fluorogenic peptide/trypsin coupled, fluorescence | inhibition, % at 8.3 µM | O15379 | 0.15% of 320,000 active; in the data active = inhibition above about 26%, passing the limit was not always enough
Target sequence (O15379 whole entry, looked up): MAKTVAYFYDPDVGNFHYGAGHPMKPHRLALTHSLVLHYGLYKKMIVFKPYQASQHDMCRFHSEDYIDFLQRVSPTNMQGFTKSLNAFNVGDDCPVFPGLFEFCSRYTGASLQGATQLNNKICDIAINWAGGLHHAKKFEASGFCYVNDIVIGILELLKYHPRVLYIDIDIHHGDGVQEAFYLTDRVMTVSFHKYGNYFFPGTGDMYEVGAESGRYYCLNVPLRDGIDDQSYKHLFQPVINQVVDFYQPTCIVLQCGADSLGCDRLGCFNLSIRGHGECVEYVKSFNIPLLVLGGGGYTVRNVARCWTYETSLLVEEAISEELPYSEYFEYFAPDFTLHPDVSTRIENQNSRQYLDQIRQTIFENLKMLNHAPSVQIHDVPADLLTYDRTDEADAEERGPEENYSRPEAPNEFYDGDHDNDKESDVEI
* marks the source's active call; other numbers are inactive results; . = no result given.

SMILES | PHOSPHO1 inh | G6PDH counter | p97 ATPase inh | PfM18AAP inh | SUMO HTRF inh | HDAC3 inh
Cc1ccc(Sc2ccc(C(=O)N3CCOCC3)cc2[N+](=O)[O-])cc1 | 27 | . | . | 1 | 10 | -3
O=C(CCS(=O)(=O)c1ccccc1)Nc1nc(-c2cccs2)cs1 | -9 | 50* | 2 | 0 | -3 | 0
COc1cc2cc3c(N)c(C(=O)NCc4ccco4)sc3nc2cc1OC | 72* | 10 | 1 | 23 | 34 | 4
CCC(/C=C1\Sc2ccc(OC)cc2N1CC)=C\c1sc2ccc(OC)cc2[n+]1CCCS(=O)(=O)[O-] | -38 | 6 | 0 | 23 | 1 | 4
COC(=O)c1c(NC(=O)CN2C(=O)C(=O)N(C(C)C)C2=O)sc(C)c1C | . | . | . | . | . | 2
CNC1=C(N(C(C)=O)c2ccc(Br)cc2)C(=O)c2ccccc2C1=O | 1 | 52* | 1 | -8 | 82* | -2
Cc1cc(O)ccc1Nc1nc2ccccc2nc1Nc1ccc(O)cc1C | 97* | 15 | 14 | -6 | 24 | 8
CCCS(=O)(=O)N1CCC(C(=O)NCCN(CC)c2ccccc2)CC1 | -4 | -8 | -1 | 31* | -5 | -3
CCn1c(COc2ccccc2C)nnc1SCC(=O)N1CCN(c2ccccc2)CC1 | 18 | -38 | -3 | -6 | 0 | -1
CCCn1c(SCc2nc3sc(C)c(C)c3c(=O)[nH]2)nc2ccccc2c1=O | 69* | 4 | 4 | 10 | 40 | -1
Nc1c(C(O)(C(F)(F)F)C(F)(F)F)cc(C(O)(C(F)(F)F)C(F)(F)F)c2ccccc12 | 8 | 0 | 8 | -1 | -57 | 33*
CCCC[n+]1ccn(-c2nc3ccccc3nc2[N-]S(=O)(=O)c2cccs2)c1 | 77* | . | 3 | 1 | 12 | 4
O=C1CCCN1c1ccc(S(=O)(=O)NCc2ccc(F)cc2)cc1 | 18 | . | . | -1 | -6 | -1
Clc1cccc(-c2nnc(SCc3nc4ccccc4[nH]3)n2Cc2ccco2)c1 | 77* | 2 | 1 | 2 | 31 | 4
CCOc1ccccc1NC(=O)Nc1ccc(Br)cc1C | 15 | 2 | 2 | 0 | 13 | 2
COc1ccc(NC(=O)COC(=O)CCC(=O)c2cccs2)cc1OC | . | . | . | . | . | -2
COc1cc(C(=O)Oc2c(OC)cc(C(=S)N3CCOCC3)cc2OC)cc(OC)c1OC | 41 | . | . | 1 | 0 | 5
CCN(CC)C(=S)Sc1c(-c2ccccc2)c2cc(Cl)ccc2[nH]c1=O | 88* | 12 | 5 | 3 | -117 | -7
COc1cc(Cl)ccc1OCc1cc(C(=O)NCCCN2CCCC2=O)no1 | 29 | . | . | -4 | 2 | 4
N=C1S/C(=C\c2ccco2)C(=O)N1c1nccs1 | -14 | 1 | 4 | 21 | 94* | 3
COc1ccc(NC(=O)/C(Cl)=C(/Cl)S(=O)Cc2ccccc2Cl)cn1 (configuration not stated) | 4 | -4 | 15* | -76 | 10 | .
CCc1nnc(NC(=O)CSc2nnc(-c3cc4ccccc4cc3O)n2CCOC)s1 | 44 | 7 | 17* | -5 | -4 | 0
Cc1cccc(C)c1NC(=O)COC(=O)c1ccccc1[N+](=O)[O-] | 63* | 6 | 4 | 1 | 11 | -5
CN1c2ccccc2Sc2cc(N)ccc21 | 15 | . | . | 37* | -13 | -13
O=C(OCC(=O)c1ccccc1Cl)C1=NN(c2ccccc2)C(=O)CC1 | . | . | . | . | . | -4
SMILES | PHOSPHO1 inh | G6PDH counter | p97 ATPase inh | PfM18AAP inh | SUMO HTRF inh | HDAC3 inh
COC(=O)C1=C(C)OC(N)=C(C#N)C1c1ccccc1 (configuration not stated) | -53 | 9 | 7 | 0 | -6 | 4
COc1cccc(CN2CCCC(C(=O)Nc3ccc(-c4cscn4)cc3)C2)c1 (configuration not stated) | 51 | . | . | 0 | -18 | -2
COc1ccc(OC)c(-c2csc(N(Cc3ccco3)C(=O)c3cccs3)n2)c1 | 1 | 9 | 0 | 0 | 11 | 13
CC(C)Cn1c(N)c(C(=O)NCC2CCCO2)c2nc3ccccc3nc21 (configuration not stated) | -5 | 35 | 8 | 4 | 101 | -69
COc1ccc(C(=O)Nc2nnc(-c3ccco3)s2)cc1 | 73* | -1 | -7 | 11 | -1 | 3
Cc1ccccc1NC(=O)CN1C(=O)S/C(=C\c2ccc(-c3cc(C(=O)O)ccc3C)o2)C1=O | -126 | 10 | 2 | 6 | . | .
COC(=O)C1=C(C)NC2=C(C(=O)CCC2)C1c1ccc(-c2ccsc2C(=O)OC)o1 (configuration not stated) | 12 | . | -7 | -5 | -10 | 32*
O=C1N=C(N2CCN(c3ccccc3)CC2)S/C1=C/c1cccs1 | 4 | -2 | 6 | 0 | -8 | -3
C=CCNc1sc(C(=O)c2ccccc2)c(N)c1-c1nc2ccccc2s1 | 98* | 2 | 3 | 12 | -20 | 4
O=C(Nc1ccc(Cl)cc1)N1CCN(c2ccccc2)CC1 | -8 | 6 | -4 | 3 | -14 | 9
Cc1nc2ccccn2c1C(=O)N/N=C/c1ccccc1[N+](=O)[O-] | -140 | 6 | 4 | -2 | -1 | 3
Cc1cc(C)c[n+](-c2nc([O-])sc2C=O)c1 | 96* | 4 | -4 | 4 | 2 | 3
CCC12CCCN3CCC4(C(=C(C(=O)OC)C1)Nc1ccccc14)C32 (configuration not stated) | 99* | 0 | -4 | 7 | 20 | .
C[C@H]1CN([C@@H](C)CO)C(=O)c2cccc(NS(=O)(=O)c3cn(C)cn3)c2O[C@H]1CN(C)S(C)(=O)=O | . | . | . | . | . | 4
Cc1cc(N/N=C/c2ccccc2O)c2ccccc2n1 | 19 | . | . | -3 | -5 | 4
COc1ccc(CNC(=O)C2CCCN2)cc1OC (configuration not stated) | 41 | 8 | -5 | -6 | 10 | 1
CSCC[C@H](NC(=O)c1ccc(Cl)c(S(=O)(=O)N2CCCC2)c1)c1nc2ccccc2[nH]1 | 98* | 12 | 1 | 5 | 8 | 1
O=C1CC(Nc2ccc(N3CCOCC3)cc2)C(=O)N1c1cccc(C(F)(F)F)c1 (configuration not stated) | 40 | 4 | 2 | 10 | -13 | 1
Nc1cc(C(=O)OCC(=O)NNC(=O)c2cccs2)ccc1Cl | . | . | . | . | . | 0
COc1cccc(C2SCC(=O)N2c2ccc(Cl)cc2)c1OC (configuration not stated) | -15 | 15 | -4 | -4 | 4 | 0
Cc1ccc(N2CCN(S(=O)(=O)c3ccc(Cl)s3)CC2C)cc1 (configuration not stated) | 0 | . | . | 3 | -38 | 3
CCOC(=O)c1sc(NC(=O)CSc2nnc(Cc3ccccc3)o2)c(C#N)c1C | 86* | -25 | 2 | 5 | 4 | 7
CCC(=O)Nc1cc(NC(=O)CSc2ncc(-c3ccc(F)cc3)n2Cc2ccco2)ccc1C | 72* | -5 | 3 | 4 | -16 | -1
COC(=O)C1=NNC2(c3ccc(Cl)cc3)C(=O)N(c3ccccc3)C(=O)C12 (configuration not stated) | 4 | 20 | 2 | 0 | 2 | 34*
CC1=C(C#N)C(=O)N(C2CCS(=O)(=O)C2)C(=O)/C1=C\c1ccco1 (configuration not stated) | 3 | . | 34* | 15 | 90* | 5
COc1ccccc1OCC(=O)/C=C1/N(C)c2ccccc2C1(C)C | 15 | 4 | 0 | -1 | -28 | 2
Cc1cc(C(=O)OCC(=O)Nc2cc(S(=O)(=O)N3CCOCC3)ccc2Cl)c(C)o1 | -9 | 1 | 16* | 3 | 2 | 4
O=c1oc(CCO)cc2ccc(Br)cc12 | . | . | . | . | . | 4
